Most compounds without a hit are left out; they make up all but 0.7% or so of the library.
FadD28 binding: inhibitors of FadD28 bisubstrate probe binding, primary screen, biochemical, fluorescence polarization, single point; inhibition, % at 12.5 µM; actives 0.22% (n = 360,000); AID 588549, 2011; in the data active = inhibition above about 8.5%, passing the limit was not always enough
SARS 3CLpro inh-1: SARS-CoV 3CLpro protease inhibitors, primary screen, biochemical, quenched FRET. recombinant SARS-CoV 3CLpro, quenched FRET peptide cleavage. inhibition, % at 6 µM. Replicase polyprotein 1ab (Severe acute respiratory syndrome coronavirus), P0C6X7. AID 1706, 2009. actives 0.14% (n = 290,000); in the data active = inhibition above about 12%
BioA inh: M. tuberculosis BioA enzyme inhibitors, primary screen, biochemical, plate reader, single point, HTS; 7,8-diaminopelargonic acid synthase BioA (Mycobacterium tuberculosis); purified M. tuberculosis BioA enzyme; inhibition, % at 9.99 µM; actives 0.096% (n = 360,000); AID 602481, 2012; in the data active = inhibition above about 40%
DUSP3 inh: VHR1 phosphatase inhibitors, primary screen, biochemical, absorbance, uHTS; Dual specificity protein phosphatase 3 (Homo sapiens), P51452; recombinant VHR phosphatase, pNPP absorbance; inhibition, % at 13.3 µM; actives 0.52% (n = 290,000); AID 1654, 2009; in the data active = inhibition above about 50%
Target sequence (P51452 whole entry, looked up): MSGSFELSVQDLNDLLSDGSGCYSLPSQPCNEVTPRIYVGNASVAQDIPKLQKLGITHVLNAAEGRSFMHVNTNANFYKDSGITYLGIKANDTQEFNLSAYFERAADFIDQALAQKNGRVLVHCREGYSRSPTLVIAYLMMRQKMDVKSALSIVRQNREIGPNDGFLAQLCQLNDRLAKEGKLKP
Mtb hypoxia inh: PubChem AID 1159583. M. tuberculosis hypoxia-regulated fluorescent reporter, fluorescence. fluorescence inhibition, % (concentration not given with the values). actives 0.1% (n = 300,000); in the data active = fluorescence inhibition mostly above about 23%, no sharp cut-off; inactive = mostly below about 17%
SARS 3CLpro inh-2: confirmation of SARS coronavirus 3C-like protease inhibitors, retest, confirmation, biochemical; QFRET protease activity assay, 3CLpro; actives 36% (n = 380); shares compounds with SARS 3CLpro inh-1; AID 1879, 2009; inhibition, % at 6 µM; in the data active = inhibition above about 13%
* hit, by the source's call; ? = inconclusive; nt = no result shown.

SMILES	FadD28 binding	SARS 3CLpro inh-1	BioA inh	DUSP3 inh	Mtb hypoxia inh	SARS 3CLpro inh-2
NC(=O)CCn1c(C(=O)c2cccc([N+](=O)[O-])c2)c2ccccc2[n+]1[O-]	-2	26*	-1	29	3	26*
COc1ccc(N(CC(=O)Nc2cccc(C(F)(F)F)c2)S(=O)(=O)c2c(C)[nH]c(=O)[nH]c2=O)cc1	-3	7	-1	-4	-1	nt
CCC(=O)OCC(=O)[C@@]1(OC(=O)CC)C(C)CC2C3CCC4=CC(=O)C=C[C@]4(C)[C@@]3(Cl)C(O)C[C@@]21C (some centres undefined)	nt	nt	nt	nt	-1	nt
CCOC(=O)C1C2COc3ccc(Br)cc3C2N2C(=O)N(c3ccc(C(F)(F)F)cc3)C(=O)[C@]12C (some centres undefined)	nt	nt	nt	nt	-1	nt
CCCCOc1ccc(C(=O)Oc2cccnc2)cc1	-1	19*	nt	16	-1	14*
Cc1cc(C(=O)Nc2cccc3c2OC(CN(C)S(=O)(=O)c2ccccc2)C(C)CN(C(C)CO)C3=O)n(C)n1 (centres undefined)	nt	nt	nt	nt	5	nt
O=C(Cc1c(F)cccc1Cl)NCCCn1ccnc1	3	38*	-2	13	12	-5
CCCCC1CNC(=S)N1CCCC (centres undefined)	nt	nt	nt	nt	-5	nt
CCCCCCN=C1CC(C)(C)CC(=O)/C1=C(\O)CCC	nt	nt	nt	nt	9	nt
CCc1nnc(NS(=O)(=O)c2ccc(NC(=O)/C=C/C(=O)O)cc2)s1	-3	6	0	6	nt	nt
COc1ccccc1N(CC(=O)N1CCCC1)S(=O)(=O)c1ccc(C)cc1	-4	0	-1	2	nt	nt
CCCNC(=O)N1C2CCC1C(C(=O)OC)=C(c1ccc(OC(F)(F)F)cc1)C2 (centres undefined)	nt	nt	nt	nt	0	nt
O=C1/C(=C/c2cccc(Cl)c2)SC(=S)N1CCC(=O)N1CCCCC1CCO (centres undefined)	-3	14*	1	-12	16	3
COc1ccc(C(=O)Nc2ccc(NC(=O)CSc3nnc(-c4ccncc4)n3C)cc2)cc1	-2	-10	-2	19	-2	nt
Cc1ccc(C2C3=C(CC(C)(C)CC3=O)Nc3onc(C)c32)cc1 (centres undefined)	-2	15*	nt	-6	nt	-3
Cc1cccc(NC(=O)COc2ccc(C=Cc3[nH]c(=O)[nH]c(=O)c3[N+](=O)[O-])cc2)c1	nt	nt	nt	nt	-1	nt
Cc1ccc(C(=O)C2=C(O)C(=O)N(Cc3cccnc3)C2c2ccc(OC(C)C)cc2)o1 (centres undefined)	0	13*	2	-20	4	-7
COc1cccc(NC(=O)c2ccc3c(O)c(S(=O)(=O)c4ccccc4)c(=O)[nH]c3c2)c1	-23	8	1	-12	6	nt
COc1ccccc1/C=C/C(=O)c1cc(Br)ccc1OC(=O)c1ccco1	-6	15*	25	nt	nt	50*
CCOc1ccc(OCc2ccc(C(=O)NN=C(C)c3ccccn3)cc2)cc1	nt	nt	nt	nt	10	nt
O=C(NCc1ccco1)c1cc(-c2ccncc2)nc2ccccc12	-4	-1	-2	8	8	nt
COc1cccc(CNC(=O)CN(c2ccc(C(C)C)cc2)S(=O)(=O)c2c(C)noc2C)c1	-2	15*	-1	-10	2	2
CCCCC1CNC(=O)C(=O)N1CC(C)(C)C (centres undefined)	nt	nt	nt	nt	14	nt
O=C(C1CC=CC2CCN(C3CC3)C(=O)C21)N1CCN(c2ccccc2)CC1 (centres undefined)	nt	nt	nt	nt	-12	nt
Cc1ccc(SC2=C(Sc3ccc(C)cc3)C(=O)c3ccccc3C2=O)cc1	-2	6	-1	5	3	5
SMILES	FadD28 binding	SARS 3CLpro inh-1	BioA inh	DUSP3 inh	Mtb hypoxia inh	SARS 3CLpro inh-2
CC(=O)N1CCC2(CC1)CC(=NNC(=S)Nc1ccccc1F)c1cc(O)ccc1O2	nt	nt	nt	nt	1	nt
COc1cccc(C(C(=O)Nc2ccc(F)cc2)N(C(=O)Cn2nnc3ccccc32)C2CC2)c1 (centres undefined)	-2	33*	nt	27	11	37*
COC(=O)[C@@H](Cc1c[nH]c2ccccc12)NC(=O)c1cc(=O)[nH]c2ccccc12	0	14*	1	22	-3	2
CC(C)NC(=O)c1sc(=S)n2c1[nH]c(=O)c1ccc(C(=O)NCCc3ccc(Cl)cc3)cc12	?	-6	-3	23	5	nt
CC(C)OP(=O)(OC(C)C)C1(NS(=O)(=O)c2ccc(Cl)cc2)C=C(Cl)C(=O)C(Cl)=C1	0	17*	1	6	-3	11
O=C(CN(C(=O)CCC(=O)Nc1nccs1)c1ccccc1F)NCc1ccccc1	nt	-5	1	26	16	nt
CCOc1ccc(N(CC(=O)NCCSCc2ccco2)S(=O)(=O)c2ccc(C)cc2)cc1	-3	12*	-1	-14	-2	-1
CCc1nc(N2CCN(C(=O)CCl)CC2)c2c3c(sc2n1)CC(C)CC3 (centres undefined)	-6	38*	0	-23	nt	63*
COc1ccc(C2C3C(=O)N(C(C)(C)C)C(=O)C3[C@]3(Cc4ccccc4)C(=O)N(c4cccc(Cl)c4)C(=O)N23)cc1 (some centres undefined)	nt	nt	nt	nt	5	nt
CCC1Oc2ccc(C)cc2N(CC(=O)NCCCN2CCCCC2CC)C1=O (centres undefined)	0	7	-5	-5	2	nt
O=C1C2C3C=CC(C3)C2C(=O)N1/N=C/c1ccc(-c2ccccc2[N+](=O)[O-])o1 (centres undefined)	-2	12*	-2	5	nt	-5
Cc1ccc(NC(=O)C(C)N=C2NS(=O)(=O)c3ccccc32)cc1 (centres undefined)	-4	0	nt	15	5	nt
COc1ccccc1C1CC(c2ccc(NS(C)(=O)=O)cc2)=NN1S(=O)(=O)c1ccccc1 (centres undefined)	-2	2	-1	-3	10	nt
O=C(Cn1nnc2ccccc21)c1ccc(Cl)cc1	-1	35*	0	10	5	35*
Cc1cc(Br)c(NC(=O)COn2nnc3ccc(S(C)(=O)=O)cc32)c(Br)c1	-1	12*	nt	14	2	8
COC(=O)c1ccc(OC(=O)CN2C(=O)c3ccccc3C2=O)cc1	-4	15*	-1	-16	12	14*
Cc1ccc(C(=O)N2C3CN(C)C(=O)[C@@]2(Cc2ccccc2)C2C(=O)N(Cc4ccccc4)C(=O)C32)cc1 (some centres undefined)	nt	nt	nt	nt	17	nt
COc1ccccc1OCCNC(=O)c1cc(=O)[nH]c2ccccc12	-2	62*	nt	-9	-3	65*
CCC(C)C1CNC(=S)N1CCc1cc(C(F)(F)F)cc(C(F)(F)F)c1 (centres undefined)	nt	nt	nt	nt	-7	nt
COc1cccc(C(C(=O)NCC2CCCO2)N(C(=O)Cn2nnc3ccccc32)c2ccc(NC(C)=O)cc2)c1 (centres undefined)	-3	31*	1	28	2	34*

Compound activity from PubChem.
